# From PubChem
# ATXN2 expr inh = ATXN2 expression inhibition; HEK-293 ATXN2-luciferase reporter, luminescence, 24 h; Potency, µM (series often up to 57 µM), for the others: at the top dose activity change, negative = inhibition, actives largely listed as inhibitors; hit rate 0.72% among 360,000; AID 1745845; note: potency is the fitted concentration of half-maximal effect; % is set by controls: 0 for no effect and ±100 for the full control effect; nearly all actives have a fitted effect of over 55% in size
#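 qHTS (up to 57 uM final) was run with 24 h compound exposure of reporter cells at 37 °C. Each well was multiplexed: SteadyGlo luminescence measured ATXN2-luciferase expression after a fluorogenic Gly-Phe-AFC viability readout (25 uM final).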
# SW480 rereplic = DNA re-replication induction in SW480 cells | Potency, µM (titrated, usually from 46.1 µM), inactives show at the highest dose re-replication activation, actives largely listed as activators | SW480 DNA re-replication, Hoechst DNA content imaging, 48 h | hit rate 1.8% among 340,000; note: potency is the fitted concentration of half-maximal effect; % of control where 0% means no effect; nearly all actives have a fitted effect of over 55% in size
#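 Quantitative HTS format with DMSO vehicle controls; 48 hr drug incubation at 37 C, then 40 min Hoechst staining and scanning imager measurement at 405 nm excitation.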
# IL1B secr inh = blocks inflammasome-driven IL-1 beta release; activity change, % at 57.5 µM; THP-1 LPS/ATP IL-1B secretion, AlphaLISA, 16 h; stronger effect = lower value; hit rate 4.7% among 360,000; in the data active = activity change below about -50%; inconclusive = mostly about -30% to -49%; note: % is set by controls: 0 for no effect and ±100 for the full control effect
#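 Secreted IL-1B measured by AlphaLISA bead assay after 16 h compound exposure of THP-1 cells; compounds (final up to 57.5 uM) added 1 h before LPS (250 ng/mL) and ATP (1.25 mM) stimulation; lower signal means less secretion.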
# MCF10A rerep = inducers of DNA re-replication in MCF 10A breast cells. MCF 10A DNA re-replication, Hoechst nuclear intensity, 48 h. Potency, µM (highest dose often 46.1 µM), without a hit: at the highest dose activity, positive = re-replication, most hits filed as activators. hit rate 2.9% among 350,000; note: potency is the fitted concentration of half-maximal effect; % of control where 0% means no effect; nearly all actives have a fitted effect of over 50% in size
# PINK1 modulator = PINK1 expression modulation; PINK1 immunofluorescence, high-content cytometry, 24 h; Potency, µM (doses to about 76.6 µM), for inactives: top-dose activation (PINK1 increase), most hits filed as activators; hit rate 0.2% among 410,000; AID 624263; active = well fitted activation curve with a large enough effect; inconclusive = small, poorly fitted or top-dose-only effect; cell line not stated here; note: potency is the fitted concentration of half-maximal effect; % of control where 0% means no effect; nearly all actives have a fitted effect of over 65% in size
#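 Fluorescence from anti-PINK1 antibody, together with nuclear and cell stains, was scanned on a laser-scanning cytometer. Before staining, stable-line cells were incubated 24 hours with compounds at 5 concentrations; primary antibody 12 h at 10 degrees C.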
# ATXN viability = viability counter-screen for ATXN expression inhibitors. AID 651635. hit rate 0.49% among 400,000. Potency, µM (top dose mostly 56.7 µM), usual class: cytotoxic. S2 cells (HEK-293 line with an ATXN2-luciferase reporter) viability, CellTiter-Fluor protease fluorescence, 24 h; note: potency is the fitted concentration of half-maximal effect; nearly all actives have a fitted effect of over 40% in size
# Numbers without * were called inactive; i = inactive; ? = inconclusive; . = no result given; [ ] = dose if it differs, or a comment. An excerpt weighted towards active compounds, which were near 7.1% of everything screened. Unless noted, calls come from the whole dose curve; as a rule, active = well fitted curve in the direction sought with a large enough effect; inconclusive = small, poorly fitted or top-dose-only effect, or another doubt; inactive = no such curve, though single readings can be large; an effect the other way counts as inactive or inconclusive.
SMILES,ATXN2 expr inh,SW480 rereplic,IL1B secr inh,MCF10A rerep,PINK1 modulator,ATXN viability
O=C(CNS(=O)(=O)c1ccc([N+](=O)[O-])cc1)N/N=C/c1ccc(O)cc1O,23.8µM*,?,86.6,20.1%,-2.3%,i
Oc1c(Cl)cc(Cl)cc1CNc1ccccn1,-2.4%,-0.6%,?,?,4.7%,i
CC1CC(C)CN(C(=O)/C(=C\c2ccccc2)c2ccccc2)C1 (configuration not stated),-9.7%,-23.0%,?,20.6µM*,17.5%,i
O=C(O)c1ccccc1-c1ccccc1C(=O)NNc1ccccc1,0.1%,18.4µM*,7.8,2.6%,0.2%,i
CCOC(=O)CC[C@H](NC(=O)Cn1cnc(C(=O)Nc2ccc(C)c(C)c2)n1)C(=O)OCC,23.3%,-14.4%,-1.9,-14.7%,1.0%,i
O=C(CSc1nnc(-c2ccccc2)c(-c2ccccc2)n1)NC1CCCC1,.,.,.,.,-0.1%,.
COc1ccc2c3c([nH]c2c1)[C@H]1C[C@H]2[C@H](C[C@@H](O)[C@H](OC)[C@H]2C(=O)O)CN1CC3,-31.2%,?,-81.6*,?,-0.2%,i
CNC(=O)c1ccsc1NC(=O)c1ccc2c(c1)CCCC2,-4.3%,26.1%,-55.2*,?,6.8%,?
Cc1ccc(NC(=S)N/N=C/c2c(Cl)cccc2Cl)c(C)c1,43.8%,1.3µM*,77.8,1.46µM*,4.1%,?
O=C(NCc1cccc(F)c1)c1ccc(CN2CC(=O)N3CCCCC3C2=O)cc1 (configuration not stated),6.7%,.,.,.,3.5%,i
Cc1ccc(C2C(C(=O)c3cc4ccccc4o3)=C(O)C(=O)N2CCN2CCOCC2)cc1 (configuration not stated),.,-0.5%,-11.2,20.6µM*,0.9%,i
CC(=O)Nc1nonc1-c1nnc(SCC(=O)Nc2cc(C)ccc2C)n1-c1ccccc1,-18.5%,.,.,.,-0.8%,i
Cc1ccc(NC(=O)Cn2nc(C)c3nn(-c4ccc(Cl)cc4)c(C)c3c2=O)cc1F,.,.,.,.,0.3%,.
Cc1cc(N2CCCCC2)nc(NCc2ccccc2)n1,?,?,-99.0*,?,?,?
C#CCOCCOCCOCCNc1nc(N2CCN(C(=O)CCCCCCCCCCNC(=O)[C@@H]([C@H](C)O)n3cc(C)nn3)CC2)nc(N2CCN(C(=O)CCCCCCCCCCNC(=O)[C@@H]([C@H](C)O)n3cc(C)nn3)CC2)n1,-13.8%,2.2%,-18.3,13µM*,2.6%,i
O=[N+]([O-])c1cccnc1N1CCC(c2cc(-c3ccc(Cl)cc3)n[nH]2)CC1,?,?,-84.7*,?,8.7%,?
COc1ccc(NC(=O)CCn2nc(-c3ccccc3OC)c3c(C)cc(C)nc32)cc1,.,.,.,.,-1.5%,.
Cc1cc(C)cc(NC(=S)N(CCN2CCCCC2)Cc2ccco2)c1,-24.7%,-4.3%,-12.2,-11.2%,-2.2%,i
CCN(C(=O)COC(=O)CNC(=O)c1ccccc1C)C1=CCCCC1,.,-3.4%,0.8,-4.2%,1.0%,i
Cc1ccc2c(c1)[C@H]1[C@H](CO2)[C@H](c2ccccc2)[C@]2(C)C(=O)Nc3ccc(Cl)cc3C(=O)N12,1.1%,14.6µM*,?,?,3.6%,i
CCc1ccc(/C([O-])=C(/C(=S)NCCN2CCOCC2)[n+]2ccccc2)cc1,-10.6%,-4.1%,-6.2,6.51µM*,-0.6%,i
Cc1ccc2[nH]c(C(=O)NN=C3CCCCC3)c(-c3ccccc3)c2c1,?,?,20.0,16.4µM*,3.6%,i
O=C(Nc1ccccc1F)C(=Cc1sc(N2CCOCC2)nc1-c1ccccc1)C(=O)Nc1ccccc1F,-11.8%,?,-23.9,3.26µM*,2.9%,.
Cc1nc2ccccn2c1C(=O)N/N=C/c1cc(C)n(-c2ccc(Cl)cc2)c1C,-12.7%,0.9%,6.2,3.4%,1.5%[38.3 µM],i
COc1ccc2nc(N3CCCC(C(=O)NCCCN4CCN(C)CC4)C3)sc2c1 (configuration not stated),0.8%,0.3%,-28.5,0.4%,-4.4%,i
SMILES,ATXN2 expr inh,SW480 rereplic,IL1B secr inh,MCF10A rerep,PINK1 modulator,ATXN viability
COc1ccc(Cl)cc1NC(=O)CN1C(=O)C(C)(C)c2cc(S(=O)(=O)N3CCCCC3)ccc21,-7.5%,.,.,.,3.4%,?
O=C(Cn1c2ccccc2c(=O)c2ccccc21)N/N=C/c1ccc(N2CCCC2)c([N+](=O)[O-])c1,31.6µM*,0.3%,7.8,?,0.1%,.
CC1=C/C(=C(/c2ccc(O)c(C)c2)c2ccccc2S(=O)(=O)O)C=CC1=O,-15.3%,-9.4%,-28.4,-0.9%,0.6%,?
O=C(Nc1ccc(CN2CCCCC2)cc1)Nc1ccc(Br)cc1Cl,14.1µM*,?,-85.3*,16.4µM*,-1.7%,?
CCC(C)NC(=O)c1ccc2nc(-c3ccc(OC)c(OC)c3)c(-c3ccc(OC)c(OC)c3)nc2c1 (configuration not stated),-5.2%,?,-25.6,14.6µM*,2.1%,i
O=C(Cn1c2ccccc2c(=O)c2ccccc21)N/N=C/c1cc([N+](=O)[O-])ccc1N1CCCCCC1,?,13.2%,1.1,13.6%,?,?
O=C(CCSCc1cnn(-c2ccccc2)c1-n1cccc1)NCc1ccccc1Cl,.,.,.,.,1.7%,.
CC(C)Nc1ncnc2c1cnn2-c1ccc(Cl)cc1,5.4%,-0.9%,-58.5*,-9.0%,0.6%,i
CC(C)(CNC(=O)/C=C/c1ccc(F)cc1)CNC(=O)/C=C/c1ccc(F)cc1,4.5%,-2.2%,-87.6*,-4.1%,?,?
c1ccc2c(N3CCOCC3)c3c(nc2c1)CCC3,-1.3%,-27.0%,41.9,6.1%,0.4%,?
COc1cc2c(C(=O)OCCN(C)C)c(CSc3ccccc3)n(C)c2cc1Br,-26.8%,-4.5%,15.7,27.8%,7.5%,i
COc1ccc(C(=O)CSc2nnc(-c3cc4ccccc4cc3O)n2Cc2ccco2)cc1,-15.7%,13.1%,-66.8*,15.8%,-0.9%,i
Cc1cccc(/C=C2\Oc3cc(OS(C)(=O)=O)ccc3C2=O)c1,0.0%,0.0%,-55.8*,27.3%,0.2%,i
COCCCn1c(C(=O)N2CCOCC2)cc2c(=O)n3ccccc3nc21,2.4%,-4.3%,2.5,-8.5%,0.1%,.
Clc1ccccc1-c1csc(Nc2cccnc2)n1,34.0%,9.4%,-60.2*,9.5%,-0.8%,i
CCn1cc(C(=O)O)c(=O)c2cc(F)c(N3CCN(C(=S)Nc4ccccc4OC)CC3)cc21,.,-1.7%,-16.3,0.5%,1.2%,i
Fc1ccc2c(c1)C(c1ccncc1)=NNC(c1ccc(Cl)cc1)=N2,-20.4%,4.8%,-67.3*,16.4%,-5.2%[38.3 µM],i
CC(C)c1nc(SCC(=O)N2CC(=O)Nc3ccccc32)c2ccccc2n1,50.9%,2.1%,-99.3*,13.8%,2.3%,i
Cn1c(-c2ccccc2)c(CCO)c2ccccc21,-1.3%,20.2%,10.2,37.2%,-0.2%,i
Cc1ccc(-c2cc(-c3ccccc3)nc(Cl)n2)cc1,23.4%,?,43.5,-5.9%,14.4%[38.3 µM],i
